# Assay outcomes: PubChem BioAssay, National Center for Advancing Translational Sciences (NCATS)
# A selection: hits, their analogues and other compounds. The true share with any hit is near 19%.
# TDP1 cell CPT – DT40-hTDP1 cell growth loss with CPT. chicken DT40 Tdp1-/-;hTDP1 cells + 20 nM CPT, ATP luminescence, 48 h. Potency, µM (titrated, usually from 46.2 µM), for inactives: at the top dose activity change, negative = growth inhibition, usual class: inhibitors. 420,000 compounds, 12% hits. AID 686979; note: potency is the fitted concentration of half-maximal effect; nearly all actives have a fitted effect of over 55% in size
#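 Cell growth measured by CellTiter-Glo luminescence after a minimum 48 h, 37 C compound exposure with 20 nM CPT in Tdp1-knockout DT40 cells stably expressing hTDP1, seeded 400/well; qHTS titration format.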
# ELG1 repair inh – inhibitors of ELG1-dependent DNA repair in HEK293T cells; HEK293T ELG1-luciferase reporter, luminescence, 16 h; DNA damage induced by 5-fluorouridine; Potency, µM (series often up to 46.1 µM), without a hit: at the highest dose activity change, negative = inhibition, actives largely listed as inhibitors; 330,000 compounds, 2.3% hits; note: potency is the fitted concentration of half-maximal effect; nearly all actives have a fitted effect of over 55% in size
#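 Cells (2,000 per well) received 5-fluorouridine plus test compound or DMSO and were incubated 16 hr at 37 °C, 5% CO2. Luciferase activity was read by luminescence 30 min after ONE-Glo addition; signal suppression marked inhibition of damage-induced ELG1 function.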
# DT40 TDP1 no CPT – qHTS for Inhibitors of human tyrosyl-DNA phosphodiesterase 1 (TDP1): qHTS in cells in absence of CPT; DT40 Tdp1-/- hTDP1 cells, no CPT, ATP luminescence, 48 h; Potency, µM (titrated, usually from 46.2 µM), inactives show top-dose activity change, negative = growth inhibition, hits mostly inhibitors; 420,000 compounds, 15% hits; AID 686978, 2013; note: potency is the fitted concentration of half-maximal effect; nearly all actives have a fitted effect of over 55% in size
#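 Compound effects on proliferation are scored in DT40 Tdp1-/-;hTDP1 cells in the absence of CPT. ATP levels (CellTiter-Glo luminescence) are recorded after a ≥48 hr, 37 °C incubation.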
# HT1080NT lethal – kills 2HG-producing HT-1080-NT fibrosarcoma cells | Potency, µM (highest dose often 46.1 µM), for inactives: at the highest dose activity, negative = less viability, hits mostly cytotoxic | AID 686970 | 360,000 compounds, 1.6% hits | HT-1080-NT fibrosarcoma viability, CellTiter-Glo ATP luminescence, 48 h;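 note: NT is the 2HG producing partner of a matched IDH1 knockdown line; potency is the fitted concentration of half-maximal effect; 0% = DMSO-treated cells and -100% = media-only wells without cells; nearly all actives have a fitted effect of over 55% in size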
#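 Viability of the 2HG-overproducing fibrosarcoma line after 48 hours of compound exposure at 37 degrees C was determined by luminescence with CellTiter-Glo, and concentration-effect curves were then fitted and categorized.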
# HT1080 IDH1KD tx – kills HT-1080 cells with IDH1 knockdown | HT-1080 IDH1 knockdown viability, ATP luminescence, 48 h | Potency, µM (doses to about 46.1 µM), for inactives: at the highest dose activity, negative = toxicity, most hits filed as cytotoxic | 360,000 compounds, 2% hits;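 note: potency is the fitted concentration of half-maximal effect; 0% = DMSO wells and -100% = cell-free medium wells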
#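 Viability of IDH1-knockdown HT-1080 fibrosarcoma cells was assessed by CellTiter-Glo after 48 h at 37 °C with titrated compound; concentration-effect curves were classified by fit quality and response size.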
# IL1B secr inh – inflammasome signaling inhibition, IL-1 beta readout | THP-1 LPS/ATP IL-1B secretion, AlphaLISA, 16 h; active compounds read low | activity change, % at 57.5 µM | 360,000 compounds, 4.7% hits; in the data active = activity change below about -50%; inconclusive = mostly about -30% to -49%
#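 THP-1 cells pretreated 1 hr with compounds (up to 57.5 uM final), then stimulated with LPS (250 ng/mL final) plus ATP (1.25 mM final); secreted IL-1B measured by AlphaLISA after 16 hr, decreased signal indicating inhibition.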
# Numbers without * were called inactive; ? = inconclusive; / = no result given; [ ] = dose if it differs, or a comment. Unless noted, calls come from the whole dose curve; as a rule, active = well fitted curve in the direction sought with a large enough effect; inconclusive = small, poorly fitted or top-dose-only effect, or another doubt; inactive = no such curve, though single readings can be large; an effect the other way counts as inactive or inconclusive. Unless noted, % is set by controls: 0 for no effect and ±100 for the full control effect.
SMILES,TDP1 cell CPT,ELG1 repair inh,DT40 TDP1 no CPT,HT1080NT lethal,HT1080 IDH1KD tx,IL1B secr inh
O=C(N/N=C/c1ccc(-c2cccc([N+](=O)[O-])c2)o1)c1ccccc1O,?,?,?,-6%,-19%,-2
COc1ccc(CCN(C)CCCN2CCc3cc(OC)c(OC)cc3CC2=O)cc1OC,1%,/,-20%,/,/,/
O=C(Nc1cccc(F)c1)N(Cc1ccc(Cl)cc1)CC(O)C(F)(F)F (centres undefined),?,?,26µM*,21µM*,?,-18
Cc1ccc(CNC(=O)Cc2coc3cc(C)cc(C)c23)cc1,-3%,/,?,/,/,/
CC(/C=N/NC(=O)c1cc(-c2ccc(C)o2)[nH]n1)=C\c1ccccc1,15µM*,-3%,16µM*,-13%,-5%,-4
FC(F)C(F)(F)Oc1cccc(Nc2nccn3c(-c4ccc5ccccc5c4)cnc23)c1,?,/,23µM*,-20%,?,32
CC1(C)Cc2c(sc(NC(=O)c3ccc4c(c3)OCCO4)c2C(N)=O)C(C)(C)N1,-3%,-13%,11%,?,?,-67*
COc1cccc2cc(C(=O)C3=C(O)C(=O)N(c4cc(C)on4)C3c3cccs3)oc12 (centres undefined),?,1%,?,?,?,16
CCOC(=O)C1CCCN(C(=O)c2ccc(NC(=O)c3nsc4ccccc34)cc2)C1 (centres undefined),?,/,16µM*,/,/,/
C[C@@H]1CN([C@@H](C)CO)S(=O)(=O)c2ccc(Br)cc2O[C@H]1CN(C)C(=O)c1ccccc1,?,/,?,-1%,9%,-25
COc1ccc(/C(=C\C(=O)O)c2nccc3cc(OC)c(OC)cc23)cc1OC,9%[9.04 µM],/,-9%[9.04 µM],/,/,/
COc1ccc(CCNC(=O)c2ccc(Nc3nc4ccccc4n4nnnc34)cc2)cc1OC,-27%,/,?,/,/,/
COc1cccc(NC(=O)CSc2nc(O)c(C/C=C/c3ccccc3)c(=O)[nH]2)c1,-6%,/,?,/,/,/
CCOc1ccc(S(=O)(=O)/N=C(\N)c2ccccc2)cc1,23µM*,23µM*,12µM*,-23%,-2%,-11
COc1ccc(NC(=O)CSc2ncccc2C(=O)O)cc1OC,5%,/,-4%,/,/,/
O=C(COc1ccccc1C(=O)NCc1ccccn1)Nc1ccc(Br)cc1,-23%,16µM*,?,-3%,0%,-9
c1ccc(NN(Cc2ccncc2)c2ccccc2)cc1,-24%,/,?,-1%,0%,1
CCC(=O)Nc1ccc(/C(C)=N/NC(=O)c2c(Br)c(C)nn2C)cc1,?,?,15µM*,-4%,-8%,-3
Cc1nc(Nc2ccc(S(=O)(=O)N3CCCCC3C)cc2)c2nnn(Cc3ccccc3)c2n1 (centres undefined),?,7.3µM*,23µM*,-1%,21%,-8
Cc1cc(Cl)c(OCCCn2cncn2)c(Br)c1,-8%,-25%,-26%,6%,0%,?
O=c1c(-c2cccc(F)c2)nc2cncnc2n1Cc1ccccc1Cl,-4%,/,-14%,/,/,/
COC(=O)CCC(NS(=O)(=O)OCC(Cl)(Cl)Cl)c1ccccc1 (centres undefined),-28%,-12%,?,6%,2%,25
